The values that follow come from PubChem BioAssay (NCATS).

Inconclusive results are not listed. The source made the active and inactive calls. Unless noted, the call rests on the fitted dose curve; in most records, active means well fitted curve in either direction with a large enough effect (not every such curve was filed as active); inconclusive means small, poorly fitted or top-dose-only effect, or another doubt; inactive means flat fitted curve, though single readings scatter.

Test [1] is described as follows: AP1 Signaling Pathway (AID 357). Further: on the % scale 0 is the no-effect control and ±100 the full control effect. Conditions: ME-180 AP-1-bla reporter, EGF-induced, beta-lactamase ratio, 5 h; at 17.2 µM (top of the series) unless noted. Summed up:
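AP-1-bla ME-180 cells with beta-lactamase reporter under AP-1 response element, stimulated with EC50 EGF; compounds titrated, 5 hours at 37 degrees Celsius. CCF4 read at 460/530 nm ratio; positive and negative modulators judged by AC50.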

Test [2] is described as follows: NFAT Signaling Pathway (AID 444).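 Further: carbachol stimulus at about its EC50 of 1 µM final; on the % scale 0 is the no-effect control and ±100 the full control effect.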 The note with it: Jurkat NFAT-bla M1, carbachol, beta-lactamase ratio, 5 h; at 17.2 µM (top of the series) unless noted. An outline of the steps: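 Jurkat cells with NFAT-driven β-lactamase reporter and co-expressed M1 receptor, stimulated with carbachol (final 1 uM, ~EC50), compound titration, 5 h at 37 °C. CCF4 loaded 1 h at RT; 460/530 nm ratio gave %activity and AC50.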

Test [3] in a line: Stat Signaling Pathway (AID 446).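 Further: ME-180 cervical cancer cells given 40 pM IL-6 alongside compound; SIE-controlled beta-lactamase reporter measured as 460/530 nm FRET emission ratio; on the % scale 0 is the no-effect control and ±100 the full control effect.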 The note with it: ME-180 (cervical carcinoma) SIE beta-lactamase reporter, IL-6 stimulated, 5 h; at 17.2 µM (top of the series) unless noted. An outline of the steps:
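Compound effects on IL-6-induced STAT reporter activity were measured in ME-180 cells. After overnight culture, cells were co-treated with 40 pM IL-6 for 5 hrs before beta-lactamase substrate loading at room temperature.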

Test [4] deals with Glucocorticoid receptor (Homo sapiens) (UniProt P04150). The test can be described thus: GR-GFP Redistribution (AID 450;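 active means compounds whose dose series gives a full or clear partial fitted curve of increased nuclear translocation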; further: potency means the concentration at half of the fitted maximal effect).
Glucocorticoid receptor (Homo sapiens), sequence (P04150 whole entry, looked up): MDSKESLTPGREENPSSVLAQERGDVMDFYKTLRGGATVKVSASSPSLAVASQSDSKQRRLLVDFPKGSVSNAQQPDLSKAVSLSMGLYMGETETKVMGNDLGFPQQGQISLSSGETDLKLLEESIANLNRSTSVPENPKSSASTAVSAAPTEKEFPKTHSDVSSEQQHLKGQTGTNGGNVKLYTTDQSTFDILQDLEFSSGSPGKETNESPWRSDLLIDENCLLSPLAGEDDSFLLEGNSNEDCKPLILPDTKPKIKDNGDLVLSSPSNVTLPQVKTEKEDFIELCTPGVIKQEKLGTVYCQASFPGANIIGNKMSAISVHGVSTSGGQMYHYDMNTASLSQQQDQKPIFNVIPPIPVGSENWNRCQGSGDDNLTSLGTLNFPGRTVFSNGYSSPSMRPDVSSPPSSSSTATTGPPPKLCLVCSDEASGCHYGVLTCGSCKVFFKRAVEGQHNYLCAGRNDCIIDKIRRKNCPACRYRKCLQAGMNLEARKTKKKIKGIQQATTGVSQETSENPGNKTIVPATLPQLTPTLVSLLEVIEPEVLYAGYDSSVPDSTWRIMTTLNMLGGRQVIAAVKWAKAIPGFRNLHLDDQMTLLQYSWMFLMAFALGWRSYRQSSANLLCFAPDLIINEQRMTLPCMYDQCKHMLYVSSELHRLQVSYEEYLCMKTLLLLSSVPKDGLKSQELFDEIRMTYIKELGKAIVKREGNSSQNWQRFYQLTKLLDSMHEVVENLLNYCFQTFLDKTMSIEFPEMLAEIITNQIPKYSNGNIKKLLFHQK

As to `CCc1nc2n[nH]c(N)c2c2c1CSC(C)(C)C2`, the activity change, negative = inhibition is 1.67% (inactive) in test [1] and 14.6% (inactive) in test [2]. Moreover, in test [3], the activity, negative = inhibition was -13.2% (inactive). Moreover, in test [4], the Potency is > 20.6 µM (inactive).

Regarding `N#CC1(P(=O)(c2ccccc2)c2ccccc2)CC1`, the results for the activity change, negative = inhibition in test [1] and in test [2] were 0.213% (inactive) and -2.17% (inactive), respectively. For the same molecule, the activity, negative = inhibition in test [3] was 1.75% (inactive). In addition, the Potency in test [4] is > 20.6 µM (inactive).

Take `N#Cc1c(NCCN)nc(NCc2ccccc2)c2c1CCN(Cc1ccccc1)C2`: the activity change, negative = inhibition is 0.0828% (inactive) in test [1] and 21.6% (inactive) in test [2]. The activity, negative = inhibition in test [3] was -5.14% (inactive). Moreover, the Potency in test [4] was > 20.6 µM (inactive).

As to `N#Cc1c2c(c(-c3ccco3)[nH]c1=O)CCCC2`, the activity change, negative = inhibition in test [1] is -0.634% (inactive); in test [2] it was 10.5% (inactive). Also, in test [3], the activity, negative = inhibition is -2.06% (inactive). Further, the Potency in test [4] is > 20.6 µM (inactive).

In the case of `COc1ccc(-c2cc(=O)[nH]c(=O)[nH]2)cc1`, the activity change, negative = inhibition in test [1] was 6.12% (inactive); in test [2], -4.97% (inactive). Moreover, the activity, negative = inhibition in test [3] is -5.47% (inactive). Moreover, the Potency in test [4] was > 20.6 µM (inactive).

For `O=C(NCc1ccco1)c1cnn2c1NC(c1ccccc1)CC2C(F)(F)F` (configuration not stated), the activity change, negative = inhibition in test [1] was -8.13% (inactive); in test [2], -2.99% (inactive). Besides, in test [3], the activity, negative = inhibition is -6.74% (inactive). Moreover, the Potency in test [4] was > 20.6 µM (inactive).

Take `CCOC(=O)/C(C#N)=C1/SC(CCO)C(=O)N1c1ccccc1` (configuration not stated): the figures for the activity change, negative = inhibition in test [1] and in test [2] were -6.66% (inactive) and 2.53% (inactive), respectively. In test [3], the activity, negative = inhibition is -3.36% (inactive). Further, the Potency in test [4] is > 20.6 µM (inactive).

For the molecule `CCOCCn1c(SCc2c(F)cccc2Cl)nc2c1c(=O)[nH]c(=O)n2C`, the activity change, negative = inhibition is -8.65% (inactive) in test [1] and -17.4% (inactive) in test [2]. In addition, the activity, negative = inhibition in test [3] is -2.5% (inactive). Further, the Potency in test [4] is > 20.6 µM (inactive).

As to `Cc1cc(C)n(CC2CC(=O)N(c3ccc(Cl)c(Cl)c3)C2=O)n1` (configuration not stated), the results for the activity change, negative = inhibition in test [1] and in test [2] were -14.3% (inactive) and -11.5% (inactive), respectively. The activity, negative = inhibition in test [3] was 0.577% (inactive). Moreover, in test [4], the Potency is > 20.6 µM (inactive).

With `C[n+]1cccc(CNC(=O)/C=N/O)c1`, the activity change, negative = inhibition was -0.78% (inactive) in test [1] and 2.4% (inactive) in test [2]. Further, in test [3], the activity, negative = inhibition is 7.83% (inactive). The Potency in test [4] is > 20.6 µM (inactive).

With `CCc1nc(SCc2cccnc2)c(C#N)cc1C`, the activity change, negative = inhibition is -8.39% (inactive) in test [1] and -24.2% (inactive) in test [2]. In addition, the activity, negative = inhibition in test [3] was 0.873% (inactive). The Potency in test [4] is > 20.6 µM (inactive).

Turning to `Cc1c(-c2cccs2)[n+](=O)c2c(n1[O-])CCCC2`, the activity change, negative = inhibition in test [1] was 14.7% (inactive); in test [2], -0.25% (inactive). In addition, the activity, negative = inhibition in test [3] is 6.22% (inactive). The Potency in test [4] is > 20.6 µM (inactive).

As to `CCOC(=O)C1=C(N)N2C(=O)CSC2=C(C(=O)OC)C1`, the figures for the activity change, negative = inhibition in test [1] and in test [2] were -12.4% (inactive) and 12.5% (inactive), respectively. The activity, negative = inhibition in test [3] was -25.6% (inactive). Further, in test [4], the Potency was > 20.6 µM (inactive).

As to `COc1ccc(/C(O)=C2/C(=O)C(=O)N(CCCN(C)C)C2c2cccc(Cl)c2)cc1OC` (configuration not stated), the results for the activity change, negative = inhibition in test [1] and in test [2] were -5.39% (inactive) and 6.97% (inactive), respectively. Further, the activity, negative = inhibition in test [3] was 3.83% (inactive). Further, the Potency in test [4] was > 20.6 µM (inactive).

Consider `O=c1[nH]c(CN(CCO)CCO)nc2c1C1(CCCCC1)Cc1ccccc1-2`, for which the activity change, negative = inhibition was 8.29% (inactive) in test [1] and 6.88% (inactive) in test [2]. Further, the activity, negative = inhibition in test [3] was -8.23% (inactive). Besides, in test [4], the Potency was > 20.6 µM (inactive).

Regarding `Cc1nnc(SCc2nc3ccccc3[nH]2)s1`, the activity change, negative = inhibition in test [1] is 1.21% (inactive); in test [2], 8.95% (inactive). The activity, negative = inhibition in test [3] is 4.08% (inactive). Besides, the Potency in test [4] was > 20.6 µM (inactive).

As for `COc1ccccc1NC(=O)c1c(C)cc(=O)oc1C`, the results for the activity change, negative = inhibition in test [1] and in test [2] were 13% (inactive) and 12.5% (inactive), respectively. Also, in test [3], the activity, negative = inhibition is 0.453% (inactive). Also, in test [4], the Potency is > 20.6 µM (inactive).

Take `O=C(OCCCN1CCCC1)C1(c2ccccc2)CCCC1`: the activity change, negative = inhibition is 14.4% (inactive) in test [1] and -82.8% (active) in test [2]. In addition, in test [3], the activity, negative = inhibition is 13.7% (inactive). Besides, in test [4], the Potency was > 20.6 µM (inactive).
